# Laboratory results as given in PubChem BioAssay (Tox21).
# “And” between values parts separate entries of the source, which are not always exact repeats. Equal entries are not always repeated. Results filed as inconclusive are left out. Entries that show only a call come without a potency. Where a structure was tested more than once in an assay, its records may differ in their call. The source made the active and inactive calls. Calls follow the shape of the dose curve; as a rule, active = well fitted curve in the direction sought with a large enough effect in the repeat runs; inconclusive = weak or mixed curves; inactive = no such curve, though single readings can be large; an effect the other way counts as inactive or inconclusive.
# Key:
# [1] = qHTS RealTime-Glo MT Cell Viability Assay in HEK293 cells - 16 hour (AID 1224872); settings: RealTime-Glo luminescence; series mostly up to 76.8 µM; also: nearly all actives have a fitted effect of over 50% in size; also: potency is read from the fitted curve at half-maximal effect
# Method in brief: (§1)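 HEK293 cells were seeded at 600 cells/well together with NanoLuc luciferase and cell-permeant prosubstrate, preincubated 5 h at 37 C/5% CO2, then given compound in DMSO by pintool. Luminescence from viable-cell prosubstrate reduction was read repeatedly over 40 h.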
# [2] = qHTS RealTime-Glo MT Cell Viability Assay in HepG2 cells - 8 hour (AID 1224873); settings: RealTime-Glo luminescence; series mostly up to 76.8 µM; also: nearly all actives have a fitted effect of over 55% in size; also: potency is read from the fitted curve at half-maximal effect
# Method in brief: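 HepG2 cells (600/well) mixed with RealTime-Glo MT reagent, settled 5 h at 37 C/5% CO2 before compound addition. Nonlytic NanoLuc luminescence from viable-cell prosubstrate reduction read repeatedly during 40 h treatment at 37 C.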
# [3] = qHTS RealTime-Glo MT Cell Viability Assay in HEK293 cells - 40 hour (AID 1224874); settings: RealTime-Glo luminescence; max response: stronger effect = lower value; also: nearly all actives have a fitted effect of over 50% in size; also: potency is read from the fitted curve at half-maximal effect
# Method in brief: (§2)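 600 HEK293 cells per well, dispensed already mixed with RealTime-Glo MT reagents. Compound dosing came 5 h later. The same wells were read for luminescence at 0, 8, 16, 24, 32 and 40 h of exposure at 37 C.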
# [4] = A CellTox Green Cytotoxicity Assay to monitor cytotoxicity in HEK293 cells - 24 hour (AID 1224875); settings: CellTox Green fluorescence; series mostly up to 76.8 µM; also: nearly all actives have a fitted effect of over 45% in size; also: potency is read from the fitted curve at half-maximal effect
# Method in brief: (§3)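 Dead-cell fluorescence measured kinetically: asymmetric cyanine dye, HEK293, 600 cells/well, 5 h settle, 23 nL cpd/DMSO, 37 C, reads 0–40 h every 8 h.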
# [5] = qHTS RealTime-Glo MT Cell Viability Assay in HepG2 cells - 32 hour (AID 1224877); settings: RealTime-Glo luminescence; series mostly up to 76.8 µM; also: nearly all actives have a fitted effect of over 55% in size; also: potency is read from the fitted curve at half-maximal effect
# Method in brief: (§4)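 HepG2 cells were seeded at 600 cells/well together with NanoLuc luciferase and a cell-permeant prosubstrate, preincubated 5 h at 37 C/5% CO2, then pin-dosed with compounds in DMSO. Nonlytic luminescence from viable cells was read at each time point.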
# [6] = A CellTox Green Cytotoxicity Assay to monitor cytotoxicity in HepG2 cells - 24 hour (AID 1224878); settings: CellTox Green fluorescence; series mostly up to 76.8 µM; also: nearly all actives have a fitted effect of over 45% in size; also: potency is read from the fitted curve at half-maximal effect
# Method in brief: (§5)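 First, HepG2 cells (600/well) mixed with reagent were plated; second, after 5 h at 37 C they received compounds via pintool; third, fluorescence was measured at 0 h through 40 h at 8 h intervals.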
# [7] = A CellTox Green Cytotoxicity Assay to monitor cytotoxicity in HepG2 cells - 40 hour (AID 1224879); settings: CellTox Green fluorescence; series mostly up to 76.8 µM; also: nearly all actives have a fitted effect of over 40% in size; also: potency is read from the fitted curve at half-maximal effect
# Method in brief: as §5
# [8] = qHTS RealTime-Glo MT Cell Viability Assay in HEK293 cells - 0 hour (AID 1224880); settings: RealTime-Glo luminescence; series mostly up to 76.8 µM; also: nearly all actives have a fitted effect of over 45% in size; also: potency is read from the fitted curve at half-maximal effect
# Method in brief: as §2
# [9] = A CellTox Green Cytotoxicity Assay to monitor cytotoxicity in HEK293 cells - 32 hour (AID 1224881); settings: CellTox Green fluorescence; series mostly up to 76.8 µM; also: nearly all actives have a fitted effect of over 40% in size; also: potency is read from the fitted curve at half-maximal effect
# Method in brief: as §3
# [10] = A CellTox Green Cytotoxicity Assay to monitor cytotoxicity in HepG2 cells - 0 hour (AID 1224882); settings: CellTox Green fluorescence; series mostly up to 76.8 µM; also: nearly all actives have a fitted effect of over 35% in size; also: potency is read from the fitted curve at half-maximal effect
# Method in brief: as §5
# [11] = A CellTox Green Cytotoxicity Assay to monitor cytotoxicity in HepG2 cells - 32 hour (AID 1224883); settings: CellTox Green fluorescence; series mostly up to 76.8 µM; also: nearly all actives have a fitted effect of over 50% in size; also: potency is read from the fitted curve at half-maximal effect
# Method in brief: as §5
# [12] = A CellTox Green Cytotoxicity Assay to monitor cytotoxicity in HEK293 cells - 8 hour (AID 1224884); settings: CellTox Green fluorescence; series mostly up to 76.8 µM; also: nearly all actives have a fitted effect of over 35% in size; also: potency is read from the fitted curve at half-maximal effect
# Method in brief: as §3
# [13] = qHTS RealTime-Glo MT Cell Viability Assay in HepG2 cells - 16 hour (AID 1224885); settings: RealTime-Glo luminescence; series mostly up to 76.8 µM; also: nearly all actives have a fitted effect of over 50% in size; also: potency is read from the fitted curve at half-maximal effect
# Method in brief: as §4
# [14] = qHTS RealTime-Glo MT Cell Viability Assay in HEK293 cells - 24 hour (AID 1224886); settings: RealTime-Glo luminescence; series mostly up to 76.8 µM; also: nearly all actives have a fitted effect of over 50% in size; also: potency is read from the fitted curve at half-maximal effect
# Method in brief: as §1
# [15] = qHTS RealTime-Glo MT Cell Viability Assay in HEK293 cells - 8 hour (AID 1224887); settings: RealTime-Glo luminescence; series mostly up to 76.8 µM; also: nearly all actives have a fitted effect of over 50% in size; also: potency is read from the fitted curve at half-maximal effect
# Method in brief: as §2
# [16] = A CellTox Green Cytotoxicity Assay to monitor cytotoxicity in HEK293 cells - 16 hour (AID 1224888); settings: CellTox Green fluorescence; series mostly up to 76.8 µM; also: nearly all actives have a fitted effect of over 35% in size; also: potency is read from the fitted curve at half-maximal effect
# Method in brief: as §3
# [17] = qHTS RealTime-Glo MT Cell Viability Assay in HepG2 cells - 0 hour (AID 1224889); settings: RealTime-Glo luminescence; series mostly up to 76.8 µM; also: nearly all actives have a fitted effect of over 50% in size
# Method in brief: as §4
# [18] = A CellTox Green Cytotoxicity Assay to monitor cytotoxicity in HepG2 cells - 8 hour (AID 1224890); settings: CellTox Green fluorescence; series mostly up to 76.8 µM; also: nearly all actives have a fitted effect of over 45% in size; also: potency is read from the fitted curve at half-maximal effect
# Method in brief: as §5
# [19] = qHTS assay to identify small molecule antagonists of the estrogen receptor alpha (ER-alpha) signaling pathway using the BG1 cell line in the presence of 0.1 nM 17-beta-estradiol - cell viability counter screen (AID 1259241); settings: VM7Luc4E2 (BG1) viability, CellTiter-Fluor protease, 22 h, 0.1 nM estradiol agonist added; series mostly up to 92.4 µM; also: nearly all actives have a fitted effect of over 40% in size; also: potency is read from the fitted curve at half-maximal effect
# Method in brief: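 Viability in VM7Luc4E2 cells after 22 hr compound exposure under 0.1 nM 17beta-estradiol stimulation, by CellTiter-Fluor.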
# [20] = A CellTox Green Cytotoxicity Assay to monitor cytotoxicity in HepG2 cells - 16 hour (AID 1224876); settings: CellTox Green fluorescence; series mostly up to 76.8 µM; also: nearly all actives have a fitted effect of over 45% in size
# Method in brief: as §5
compound,measurement,setting,value
CN1CCC[C@H]1c1cccnc1,Potency,[1],inactive
same,Potency,[2],inactive
same,max response,[3],-1.49% (inactive) and 19.5% (inactive) and 2.35% (inactive)
same,Potency,[4],inactive
same,Potency,[5],inactive
same,Potency,[6],inactive
same,Potency,[7],inactive
same,Potency,[8],inactive
same,Potency,[9],inactive
same,Potency,[10],inactive
same,Potency,[11],inactive
same,Potency,[12],inactive
same,Potency,[13],inactive
same,Potency,[14],inactive
same,Potency,[15],inactive
same,Potency,[16],inactive
same,Potency,[17],inactive
same,Potency,[18],inactive
same,Potency,[19],inactive
CC(O)(P(=O)(O)O)P(=O)(O)O,Potency,[1],inactive
same,Potency,[2],inactive
same,max response,[3],-0.279% (inactive) and 1.56% (inactive) and -3.74% (inactive)
same,Potency,[4],inactive
same,Potency,[5],inactive
same,Potency,[6],inactive
same,Potency,[7],inactive
same,Potency,[8],inactive
same,Potency,[9],inactive
same,Potency,[10],inactive
same,Potency,[12],inactive
same,Potency,[13],inactive
same,Potency,[14],inactive and 436 nM (active)
same,Potency,[15],inactive
same,Potency,[16],inactive
same,Potency,[17],inactive
same,Potency,[18],inactive
same,Potency,[19],inactive
O=c1[nH]cnc2c1ncn2[C@H]1CC[C@@H](CO)O1,Potency,[1],inactive
same,Potency,[2],inactive
same,max response,[3],9.2% (inactive) and 0.925% (inactive) and -0.369% (inactive)
same,Potency,[4],inactive
same,Potency,[20],inactive
same,Potency,[5],inactive
same,Potency,[6],inactive
same,Potency,[7],inactive
same,Potency,[8],inactive
same,Potency,[9],inactive
same,Potency,[10],inactive
same,Potency,[12],inactive
same,Potency,[13],inactive
same,Potency,[14],inactive
same,Potency,[15],inactive
same,Potency,[16],inactive
same,Potency,[18],inactive
same,Potency,[19],inactive
O=CC(=O)c1ccccc1,Potency,[1],inactive
same,Potency,[2],inactive
same,max response,[3],13% (inactive)
same,Potency,[4],inactive
same,Potency,[20],inactive
same,Potency,[5],inactive
same,Potency,[6],inactive
same,Potency,[7],inactive
same,Potency,[8],inactive
same,Potency,[10],inactive
same,Potency,[12],inactive
same,Potency,[13],inactive
same,Potency,[14],inactive
same,Potency,[15],inactive
same,Potency,[16],inactive
same,Potency,[17],inactive
same,Potency,[18],inactive
same,Potency,[19],inactive
CC(=O)CCC(=O)O,Potency,[1],inactive
same,Potency,[2],inactive
same,max response,[3],-1.85% (inactive) and 3.92% (inactive) and 7.17% (inactive)
same,Potency,[4],inactive
same,Potency,[5],inactive
same,Potency,[6],inactive
same,Potency,[7],inactive
same,Potency,[8],inactive
same,Potency,[9],inactive
same,Potency,[10],inactive
same,Potency,[11],inactive
same,Potency,[12],inactive
same,Potency,[13],inactive
same,Potency,[14],inactive
same,Potency,[15],inactive
same,Potency,[16],inactive
same,Potency,[17],inactive
same,Potency,[18],inactive
same,Potency,[19],inactive
O=C1OC2(c3ccccc31)c1cc(Br)c(O)c(Br)c1Oc1c2cc(Br)c(O)c1Br,Potency,[1],inactive
same,Potency,[2],inactive
same,max response,[3],-26.3% (inactive) and -6.61% (inactive)
same,Potency,[4],4.43 µM (active) and 7.11 µM (active) and 9.52 µM (active)
same,Potency,[5],inactive
same,Potency,[6],4.97 µM (active) and 12.7 µM (active) and 23.9 µM (active)
same,Potency,[7],5.58 µM (active) and 14.2 µM (active) and 23.9 µM (active)
same,Potency,[8],9.92 µM (active) and 17.9 µM (active) and 23.9 µM (active)
same,Potency,[9],4.97 µM (active) and 7.11 µM (active) and 21.3 µM (active)
same,Potency,[10],9.92 µM (active) and 11.3 µM (active) and 23.9 µM (active)
same,Potency,[11],5.58 µM (active) and 14.2 µM (active) and 23.9 µM (active)
same,Potency,[12],5.58 µM (active) and 12.7 µM (active) and 19 µM (active)
same,Potency,[13],inactive
same,Potency,[14],inactive
same,Potency,[15],inactive
same,Potency,[16],4.43 µM (active) and 7.11 µM (active) and 19 µM (active)
same,Potency,[18],5.58 µM (active) and 14.2 µM (active) and 21.3 µM (active)
same,Potency,[19],7.81 µM (active) and 22.3 µM (active) and 11.9 µM (active)
O=C1c2c(O)cccc2Cc2cccc(O)c21,Potency,[1],inactive
same,Potency,[2],inactive
same,max response,[3],-2.74% (inactive) and 0.603% (inactive) and 0.249% (inactive)
same,Potency,[4],inactive
same,Potency,[20],inactive
same,Potency,[5],inactive
same,Potency,[6],inactive
same,Potency,[7],inactive
same,Potency,[8],inactive
same,Potency,[9],inactive
same,Potency,[10],inactive
same,Potency,[12],inactive
same,Potency,[13],inactive
same,Potency,[14],inactive
same,Potency,[15],inactive
same,Potency,[16],inactive
same,Potency,[18],inactive
same,Potency,[19],inactive
CN1[C@@H]2CC(OC(=O)[C@H](CO)c3ccccc3)C[C@H]1[C@@H]1O[C@@H]12 (some centres undefined),Potency,[1],inactive
same,Potency,[2],inactive
same,max response,[3],0.652% (inactive) [middle of 4 runs]
same,Potency,[4],inactive
same,Potency,[5],inactive
same,Potency,[6],inactive
same,Potency,[7],inactive
same,Potency,[8],inactive
same,Potency,[9],inactive
same,Potency,[10],inactive
same,Potency,[12],inactive
same,Potency,[13],inactive
same,Potency,[14],inactive
same,Potency,[15],inactive
same,Potency,[16],inactive
same,Potency,[17],inactive
same,Potency,[18],inactive
same,Potency,[19],inactive
O=c1[nH]cc(F)c(=O)[nH]1,Potency,[1],inactive
same,Potency,[2],inactive
same,max response,[3],-1.84% (inactive) and 1.38% (inactive)
same,Potency,[4],inactive
same,Potency,[5],inactive
same,Potency,[6],inactive
same,Potency,[7],45.3 µM (active) and inactive
same,Potency,[8],inactive
same,Potency,[9],50.8 µM (active) and inactive
same,Potency,[10],inactive
same,Potency,[11],45.3 µM (active) and inactive
same,Potency,[12],inactive
same,Potency,[13],inactive
same,Potency,[14],inactive
same,Potency,[15],inactive
same,Potency,[16],inactive
same,Potency,[18],inactive
CN(N=O)C(=O)N[C@@H]1[C@@H](O)[C@H](O)[C@@H](CO)O[C@@H]1O,Potency,[1],inactive
same,Potency,[2],inactive
same,max response,[3],1.13% (inactive) and 4.9% (inactive) and 1.17% (inactive)
same,Potency,[4],inactive
same,Potency,[20],inactive
same,Potency,[5],inactive
same,Potency,[6],inactive
same,Potency,[7],inactive
same,Potency,[8],inactive
same,Potency,[9],inactive
same,Potency,[10],inactive
same,Potency,[12],inactive
same,Potency,[13],inactive
same,Potency,[14],inactive
same,Potency,[15],inactive
same,Potency,[16],inactive
same,Potency,[18],inactive
same,Potency,[19],inactive
CN1CCc2cccc3c2[C@H]1Cc1ccc(O)c(O)c1-3,Potency,[1],15.7 µM (active) and 10.3 µM (active)
same,Potency,[2],49.5 µM (active)
same,Potency,[3],15.7 µM (active) and 10.3 µM (active) and 21.3 µM (active)
same,Potency,[4],inactive
same,Potency,[5],49.5 µM (active) and 16.3 µM (active)
same,Potency,[6],inactive
same,Potency,[7],49.5 µM (active) and 18.3 µM (active) and inactive
same,Potency,[8],inactive
same,Potency,[9],55.5 µM (active) and inactive
same,Potency,[10],inactive
same,Potency,[12],inactive
same,Potency,[13],49.5 µM (active) and 18.3 µM (active) and 23.9 µM (active)
same,Potency,[14],14 µM (active) and 8.17 µM (active) and 23.9 µM (active)
same,Potency,[15],24.8 µM (active) and 14.5 µM (active)
same,Potency,[16],inactive
same,Potency,[17],inactive
same,Potency,[18],inactive
same,Potency,[19],49.1 µM (active) and 20.4 µM (active)
